The results in this text go back to the supplement of paper PMC6555819.

The test system of this experiment is VDR:RXRa (NR concentration 270 nM, RXRa partner concentration 90 nM). The experiment in a line: PBM binding z-score (relative to random genomic background probes); higher = stronger binding; sequences stand for … in GC…GCGATTGACAGCGTAGAATGAAGG
How it is done: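 Protein-binding microarray (Agilent 4x180K custom design, double-stranded 60-nt probes: 5' GC cap, 34-nt variable region, 24-nt constant primer region; full probe sequence given). Purified or IVT nuclear receptor:RXRα heterodimers (3:1 NR:RXRα, mostly 270:90 nM) or homodimers were incubated for 1 h in PBS with 2% milk and no ligand, then detected with Alexa488 antibodies. Fluorescence from o1-orientation probes (~5 replicates averaged) was converted to z-scores against 500 random hg19 background probes. Variable regions are seed direct-repeat (DR0–DR5) sites, all their single-nucleotide variants and half-site ablations.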
Sequence TGAATGAGGTTATAAGATCAGGGTACGTTGCAAA came in with a PBM binding z-score of 1.79.
In turn, GGAACGAGGGCATTCGAGTAGATAGCATGGCGAT gave a PBM binding z-score of 0.958.
TCATATAGGTAAATGCTAGGAGAAAGTCCGATCT yielded a PBM binding z-score of 0.71.
In turn, TATTGTAGATCAAGCAGGTTAAGAAAGCCTGAGT yielded a PBM binding z-score of 0.301.
Consider CTACCAAGGGGAACAAGGTCGTTGATTACTATTC, for which the PBM binding z-score was determined as 3.86.
On to GCTTGTAGATCAAGGTTAAGACAGACTAAGCTAA, for which the PBM binding z-score turned out to be 0.166.
For AATCAAAGTTCAGGACGAGGTAACGTAAAGCACG the value was 3; for ACTCGGAGGACATAGGTCAGAGCTACGCCAGTGA, 1.03.
Consider CGTCCAAGGTCAGCAGGTCAGTGCAAGCGACGTG, for which the PBM binding z-score turned out to be 3.93.
In turn, ACTAGTTGGTCTGCTGAGGTCACACACAATTCGG showed a PBM binding z-score of 3.54.
Take AGAATGAGGTTATACGTAGATCAAGGAAGAAAGT: the PBM binding z-score turned out to be 1.33.
Take TAGCCTAGGTCATTCAGGGCCCAGTATAGAAAGC: the PBM binding z-score is 2.8.
AATACAGGGTCATCGTAGGCCAGAGTTCGCACAG returned a PBM binding z-score of 5.79.
With ATCTCTAGGTAACCAACTTCAGTGAATGCCGAAC the figure was 0.0615; with TCGAGTATGTTAGTCGGGGCATTCAGCCAACATA, 0.158; with TCTTGTAGATCAAGCAAGTTAAGAAAGCCTGAGT, 0.328.
Regarding ACTAGTTGGTCAGCTGTGGTCACACACAATTCGG, the PBM binding z-score was found to be 0.029.
TCAAGTTGGTCAAAGGTCACACACTCGAAATGCG showed a PBM binding z-score of 5.58.
The sequence CCTACTGGGCCACGAAAGTTCATTGATTCAGTGA returned a PBM binding z-score of 3.51.
With GCGACTGGGGCAAAGCAGGTTACCAGAAGGTTGG, the PBM binding z-score was determined as 0.13.
Take TCATGTAGATCAATAGAGGTTAAGAAAGTGCGCT: the PBM binding z-score stood at 1.93.
CGTCCAAGGTCTGAGAGGTCAGTGAATGCCGAGT registered a PBM binding z-score of 3.29.
Sequence TCATATAGGTAAATGCCAGGTGAAAGTCCGATCT returned a PBM binding z-score of 1.12.
CTACCAGGGTGAACAAGGTCGTTGATTACTATTC had a PBM binding z-score of 6.27.
TGAATGAGGTTAGAGATCAGGGAACGTGGCGTCG gave a PBM binding z-score of 0.296.
Sequence TCTTGTAGATCAATAGAGGCTAAGAAAGTGCGCT registered a PBM binding z-score of 0.377.
The sequence ATCTCTAGGTAAAAGTTCTGTGAATCCCGAGGAT yielded a PBM binding z-score of -0.0345.
TAGCCTAGGTCATGCGGGCCAGTATTGTGTCGGC displayed a PBM binding z-score of 2.92.
TAGCCTAGGTCAGATCGGGCCAGTATTCGCTATA had a PBM binding z-score of 0.465.
For the sequence CGTCCAAGGTCAGCAGGTTAGTGAAAGCGACGTG, the PBM binding z-score was found to be 4.07.
The sequence TCAGACAGGTCAAGGTAACTCAGGTACGCAGTCG yielded a PBM binding z-score of 3.09.
In turn, CGAACTAGGTCAGAACAGGACAGTGACGGATGAT registered a PBM binding z-score of 0.542.
With TCAGATAGGTGAAGGTAACTCAGGTACGCAGTCG the figure was 0.796; with CCTAGCTGGTCAAGGTCACACACGCTATAGGTAC, 3.75; with ATCTCTAGGTTAGACTCAGTTCAGTGAAGAACGC, 1.7.
Consider AGTCAAAGTTCATTAGGTAACGTAAGATTCAGCT, for which the PBM binding z-score is 4.72.
Consider CCTACTCGGCCATCAGGTCATTGATATCAACGTT, for which the PBM binding z-score was found to be 2.37.
AGATCGAGGGCACGCTGAGTTGATAGCAGAGTAG showed a PBM binding z-score of 1.85.
In turn, TCGAGTAGGTTACTCGGGGCATTCAGCCAACATA returned a PBM binding z-score of 3.33.
As to CTAGACAGGTGAAAGGTAACTCAGTCTGGTACGC, the PBM binding z-score was 0.828.
